Screen size: about 65,000 compounds; about 450 (0.69%) were called active.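 How the source made its calls: active means HER2 level under 5% of the carrier-only control; inconclusive means no clear call, values can overlap the other calls; inactive means the rest.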 Many of the other results were omitted from the sample, so actives are more common in it than they were.
Target: Receptor tyrosine-protein kinase erbB-2 (Homo sapiens) (UniProt P04626)
Test: reducers of endogenous HER2 protein levels – SKBR-3 cells, AlphaScreen, 66K library, primary screen (AID 645);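 further: 100% = DMSO carrier and 0% = 500 nM PU-H71 HSP90 inhibitor; lower value means stronger loss of Her2 protein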
Conditions: SKBR-3 HER2 protein level, 18-24 h, at 10 µM, hits give low values

Receptor tyrosine-protein kinase erbB-2 (Homo sapiens), sequence (P04626 whole entry, looked up): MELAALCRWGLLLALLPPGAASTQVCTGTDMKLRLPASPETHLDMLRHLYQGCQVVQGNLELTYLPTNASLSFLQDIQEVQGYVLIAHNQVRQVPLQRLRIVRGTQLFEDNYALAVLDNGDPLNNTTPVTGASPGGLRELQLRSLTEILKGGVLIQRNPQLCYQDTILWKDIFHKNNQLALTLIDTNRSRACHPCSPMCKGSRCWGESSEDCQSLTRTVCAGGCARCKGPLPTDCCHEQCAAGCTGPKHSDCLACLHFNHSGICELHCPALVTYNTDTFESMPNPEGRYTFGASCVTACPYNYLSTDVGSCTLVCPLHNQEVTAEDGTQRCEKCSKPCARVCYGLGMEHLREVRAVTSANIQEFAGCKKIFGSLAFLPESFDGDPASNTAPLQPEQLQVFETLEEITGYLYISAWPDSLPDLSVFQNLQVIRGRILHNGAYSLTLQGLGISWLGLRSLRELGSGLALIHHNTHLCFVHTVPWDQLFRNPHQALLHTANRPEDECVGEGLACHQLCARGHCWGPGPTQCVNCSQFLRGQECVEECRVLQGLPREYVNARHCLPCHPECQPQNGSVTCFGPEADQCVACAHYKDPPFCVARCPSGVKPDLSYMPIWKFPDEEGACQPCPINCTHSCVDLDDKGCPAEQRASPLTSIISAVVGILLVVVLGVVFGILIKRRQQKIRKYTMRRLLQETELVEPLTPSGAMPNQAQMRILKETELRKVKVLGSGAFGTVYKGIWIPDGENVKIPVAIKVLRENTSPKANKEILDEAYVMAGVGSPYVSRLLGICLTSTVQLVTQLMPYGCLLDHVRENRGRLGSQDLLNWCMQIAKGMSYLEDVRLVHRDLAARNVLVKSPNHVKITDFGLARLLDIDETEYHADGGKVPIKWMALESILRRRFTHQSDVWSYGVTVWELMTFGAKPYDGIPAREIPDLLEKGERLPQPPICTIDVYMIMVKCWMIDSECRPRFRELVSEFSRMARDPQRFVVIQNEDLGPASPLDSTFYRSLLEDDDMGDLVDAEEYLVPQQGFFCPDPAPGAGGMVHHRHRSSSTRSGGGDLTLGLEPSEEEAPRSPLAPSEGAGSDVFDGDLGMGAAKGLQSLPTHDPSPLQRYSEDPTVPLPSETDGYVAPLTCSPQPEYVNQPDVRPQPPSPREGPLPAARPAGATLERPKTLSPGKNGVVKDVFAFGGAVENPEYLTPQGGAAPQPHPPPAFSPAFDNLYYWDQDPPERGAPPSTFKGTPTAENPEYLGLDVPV

Structure (SMILES)	HER2 level % of control
CC(=O)c1c(O)n(C2CCCCCC2)c(=O)[nH]c1=O	69.8% (inactive)
CC(=O)N1CN2CN(C(C)=O)CC(C(=O)c3ccc(Br)cc3)(C2)C1	119% (inactive)
CCC(=NCCCO)c1c(O)n(-c2ccc(OC)cc2)c(=O)[nH]c1=O	92.7% (inactive)
CC(=NCC1CCCO1)c1c(O)n(-c2ccccc2)c(=O)[nH]c1=O (stereo not given)	-16.3% (active)
Cc1ccc(Cn2nnnc2CN2CCC(n3nnc4ccccc43)CC2)cc1	69.1% (inactive)

— PubChem BioAssay AID645 (SRMLSC, 2007)
